Bioassay records (PubChem)
A selection: hits, their analogues and other compounds. The true share with any hit is near 19%.
HT1080-NT tox: kills 2HG-producing HT-1080-NT fibrosarcoma cells | HT-1080-NT fibrosarcoma viability, CellTiter-Glo ATP luminescence, 48 h | Potency, µM (series often up to 46.1 µM), for inactives: at the highest dose activity, negative = less viability, actives largely listed as cytotoxic | 360,000 tested, 1.6% active | AID 686970;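 note: NT is the 2HG producing partner of a matched IDH1 knockdown line; 0% = DMSO-treated cells and -100% = media-only wells without cells; nearly all actives have a fitted effect of over 55% in size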
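HT-1080-NT; 750 cells/well; 5% FBS RPMI; 48 h compound, 37 degrees C; CellTiter-Glo luminescence; curve fitting and curve-class assignment.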
DT40 TDP1 no CPT: qHTS for Inhibitors of human tyrosyl-DNA phosphodiesterase 1 (TDP1): qHTS in cells in absence of CPT | DT40 Tdp1-/- hTDP1 cells, no CPT, ATP luminescence, 48 h | 420,000 tested, 15% active | Potency, µM (highest dose often 46.2 µM), for the others: at the highest dose activity change, negative = growth inhibition, actives largely listed as inhibitors; note: nearly all actives have a fitted effect of over 55% in size
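A cellular qHTS used chicken DT40 cells lacking endogenous Tdp1 but carrying stably transfected human TDP1. Compounds were applied without camptothecin, and cell growth kinetics were judged by ATP-dependent luminescence after ≥48 hr.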
KB-V1 cytotox: kills drug-selected multidrug resistant KB-V1 cells; KB-V1 MDR cells viability, CellTiter-Glo, 72 h; Potency, µM (top dose mostly 46.1 µM), actives largely listed as cytotoxic; 400,000 tested, 3.4% active; AID 1347076; note: nearly all actives have a fitted effect of over 60% in size
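In this primary screen, KB-V1 cells overexpressing P-gp are incubated with library compounds (lowest to highest concentration) for 72 h at 37 degrees C before a luminescent ATP viability read.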
HT1080 IDH1KD tx: toxicity to HT-1080 IDH1 knockdown cells (counter line) | 360,000 tested, 2% active | Potency, µM (titrated, usually from 46.1 µM), inactives show top-dose activity, negative = toxicity, most hits filed as cytotoxic | AID 686971 | HT-1080 IDH1 knockdown viability, ATP luminescence, 48 h;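 note: 0% = DMSO wells and -100% = cell-free medium wells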
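HT-1080-IDH1KD cells (IDH1 knocked down), 750/well in RPMI with 5% FBS, treated with compound 48 h at 37 degrees C. Viability by CellTiter-Glo luminescence, normalised to DMSO and no-cell wells; concentration-response curves classed.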
KB-3-1 tox: kills parental KB-3-1 adenocarcinoma cells; Potency, µM (series often up to 46.1 µM), usual class: cytotoxic; 400,000 tested, 1.4% active; KB-3-1 viability, CellTiter-Glo ATP luminescence, 72 h; note: nearly all actives have a fitted effect of over 60% in size
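Parental KB-3-1 viability, qHTS format: 72 h compound exposure, 37 °C; CellTiter-Glo; media-only wells and DMSO plates as controls; concentration-effect fits on corrected data.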
TDP1 cell CPT: growth inhibition of DT40 Tdp1-/-;hTDP1 cells with camptothecin (screen for TDP1 inhibitors); Potency, µM (highest dose often 46.2 µM), inactives show at the top dose activity change, negative = growth inhibition, usual class: inhibitors; 420,000 tested, 12% active; chicken DT40 Tdp1-/-;hTDP1 cells + 20 nM CPT, ATP luminescence, 48 h; note: nearly all actives have a fitted effect of over 55% in size
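Cell growth measured by CellTiter-Glo luminescence after a minimum 48 h, 37 C compound exposure with 20 nM CPT in Tdp1-knockout DT40 cells stably expressing hTDP1, seeded 400/well; qHTS titration format.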
Starred values were filed as active, the others as inactive; i = inactive; u = inconclusive; x = no result given; [ ] = another dose, or the depositor's remark. Calls come from the whole dose curve; as a rule, active = well fitted curve in the direction sought with a large enough effect; inconclusive = small, poorly fitted or top-dose-only effect, or another doubt; inactive = no such curve, though single readings can be large; an effect the other way counts as inactive or inconclusive. Unless noted, % is set by controls: 0 for no effect and ±100 for the full control effect; potency is the fitted concentration of half-maximal effect.

SMILES	HT1080-NT tox	DT40 TDP1 no CPT	KB-V1 cytotox	HT1080 IDH1KD tx	KB-3-1 tox	TDP1 cell CPT
COc1ccc(CNC(=O)C2CCCN(c3nnc(C)c4c(C)n(-c5ccc(C)cc5)nc34)C2)cc1 (centres undefined)	x	20.6µM*	i	x	i	13µM*
CCOC(=O)c1sc2nc3c(SCC(=O)O)cc(C(=O)c4cc(F)ccc4O)cn3c(=O)c2c1C	1.8%	-11.5%	i	-2.5%	i	-10.3%
CCOc1ccc(-n2c(C)nc3cc(C(=O)NCc4ccc(C)cc4)ccc32)cc1	x	16.4µM*	x	x	x	u
CCOC(=O)C1CCCN(C(=O)C2CCN(Cc3nc(-c4ccc(Cl)cc4)oc3C)CC2)C1 (centres undefined)	-2.3%	20.6µM*	i	-10.3%	i	u
O=S(=O)(N1CCCCC1)N1CCN(CC(O)COc2ccc3cc(Br)ccc3c2)CC1 (centres undefined)	-14.9%	11.2µM*	u	-28.2%	u	11.2µM*
O=[N+]([O-])c1ccc(N2CCN(Cc3ccccc3)CC2)c2c1no[n+]2[O-]	23.1µM*	0.259µM*	6.51µM*	14.6µM*	2.06µM*	0.164µM*
O=C1NC[C@H](Cc2ccccc2)N(CC2CCN(CCc3ccc(-c4ccccc4)cc3)CC2)C1=O	-3.7%	16.4µM*	i	-8.0%	i	20.6µM*
COc1cc2c(cc1O)-c1ccccc1CN(C)C2	x	2.7%[9.04 µM]	x	x	x	19.2%[9.04 µM]
Cc1ccc(CNC(=O)C2CSC3(C)CCC(=O)N23)cc1 (centres undefined)	-13.2%	0.6%	i	1.1%	i	-4.9%
O=C(NCC(c1cccnc1)N1CCc2ccccc21)c1ccc(F)c(F)c1 (centres undefined)	x	9.2µM*	i	x	i	13µM*
O=C(CSc1nc2ncc(Cl)cc2[nH]1)c1ccc2c(c1)OCO2	-1.0%	-29.2%	i	-8.5%	i	4.9%
CC(=NNC(=S)SCc1ccccc1)c1ccccn1	u	0.0411µM*	u	u	u	0.0517µM*
Cc1cccc(N=Nc2c(C)nn(-c3ccccc3)c2N)c1C	-11.4%	u	i	-11.4%	i	u
O=C1OC(c2ccccc2)(c2ccccc2)c2ccccc21	-24.0%	u	i	-14.4%	i	u
CCOC(=O)N1CCN(C(=O)CSc2nnc(-c3cc(OC)cc(OC)c3)o2)CC1	2.9%	u	u	-7.3%[9.24 µM]	i	-7.0%
COc1ccc(OCc2cc(C(=O)NCCc3ccccc3)no2)c(Cl)c1	u	10.3µM*	u	16.4µM*	u	7.31µM*
CC1(C)Cc2c(cnn2-c2ccccc2)C(NC(=O)CCc2ccc(=O)[nH]n2)C1 (centres undefined)	0.8%	-1.5%	u	12.6%	i	15.0%
Cc1nc(NCc2c(F)cccc2F)sc1-c1ccn(CCN2CCOCC2)n1	x	-8.5%	x	x	x	10.2%
COc1ccc(/C=N/NC(=O)c2ccncc2)cc1COc1ccc(NC(C)=O)cc1	-0.9%	8.2µM*	i	u	i	5.8µM*
O=C(NCc1ccc(C(F)(F)F)cc1)C1CC(c2ccc(C(F)(F)F)cc2)=NO1 (centres undefined)	-17.1%	13µM*	u	u	u	23.1µM*
CN(C)CCCNC(=O)C[C@H]1C[C@H](C(=O)N2CCOCC2)[C@@]2(CCC3CCCC3)c3[nH]c4cc(-c5ccco5)ccc4c3CCN2C1=O	u	u	i	u	u	23.1µM*
CCn1c(CN2CCCCC2)nc2cc(NC(=O)c3cccc([N+](=O)[O-])c3)ccc21	x	23.1µM*	i	x	i	18.4µM*
Cc1c(C(=O)Nc2ccc3c4c(cccc24)CC3)cccc1[N+](=O)[O-]	1.1%	16.4µM*	i	-12.5%	u	u
Cn1c(=O)c2c(nc(CN3CCN(C(=O)c4ccco4)CC3)n2CCCc2ccccc2)n(C)c1=O	-0.1%	20.6µM*	i	-4.5%	i	u
O=C(Nc1ccc(S(=O)(=O)N2CCN(c3ccccc3)CC2)cc1)c1cccs1	-7.3%	u	u	-2.0%	i	1.2%
SMILES	HT1080-NT tox	DT40 TDP1 no CPT	KB-V1 cytotox	HT1080 IDH1KD tx	KB-3-1 tox	TDP1 cell CPT
CCN1CCN(c2ccc(S(=O)(=O)N3CCCCC3)cc2NC(=O)/C=C/c2ccc(Cl)cc2)CC1	-20.6%	u	u	u	u	u
Cc1cccc2cc3c(N)c(C(=O)N4CCOCC4)sc3nc12	u	1.64µM*	3.66µM*	u	2.91µM*	2.06µM*
CCOc1ccc(CN(C)C(=O)CNC(=O)C2CCCCC2)cc1	0.6%	-2.0%	i	-4.6%	i	0.5%
Nc1c(C(=O)Nc2ccc(Br)cc2)sc2nc(-c3ccncc3)ccc12	x	u	x	x	x	-19.6%
O=C(NCC(c1cccnc1)N1CCN(c2ccc(F)cc2)CC1)OCc1ccccc1 (centres undefined)	-6.5%	14.6µM*	u	-5.1%	i	u
O=C(NNc1nc2ccc(Cl)cc2s1)c1cc(-c2cccs2)nc2ccccc12	u	5.17µM*	u	u	u	2.59µM*
COc1ccc(/C=N/NC(=O)c2ccccc2OCc2ccccc2)c(OC)c1	0.1%	18.4µM*	i	-3.4%	i	u
CN1CCN(S(=O)(=O)c2cnccc2N2CCN(c3cccc(Cl)c3)CC2)CC1	u	18.4µM*	i	u	i	18.4µM*
CC(=O)c1ccc(Nc2nc(C(N)Cc3ccc(N)cc3)cs2)cc1 (centres undefined)	-7.1%	u	i	0.0%	i	u
O=C(Nc1ccn(CCCN2CCN(Cc3ccc(F)cc3)CC2)c(=O)n1)OCc1ccccc1	-13.8%	14.6µM*	i	-12.5%	i	20.6µM*
O=C1N/C(=N/O)S/C1=C/c1cccnc1	4.2%	18.8%	i	8.1%	i	-16.2%
N=c1c(S(=O)(=O)c2ccccc2)cc2c(=O)n3ccccc3nc2n1CCCN1CCOCC1	-0.3%	-27.0%	i	2.5%	i	1.7%
Cn1c(=O)c2c([nH]c(=S)n2Cc2ccc(Cl)cc2)n(C)c1=O	-11.6%	-15.9%	i	-9.1%	i	-27.2%
Cc1ccc(NC(=O)/C=C/c2ccc(C)o2)c(C)c1	x	u	i	x	i	u
O=C(NC1CC2CCC1C2)c1ccco1 (centres undefined)	-3.2%	u	i	16.2%	i	9.4%
